{"source": "PubChem BioAssay AID463173", "about": "(ICCB-Longwood Screening Facility, Harvard Medical School, 2010)", "note": "About 4,300 (8.3%) of roughly 52,000 compounds were called active. No stated cut-off is given here; in the data, active means survival mostly below about 52% (no sharp cut-off); inactive means mostly above about 56%. What follows is part of a selection rich in actives, with near analogues and random picks from the rest."}
{"test_system": "DeltatarO mutant", "test": "S. aureus survival, RN4220 and DeltatarO strains – OD600, teichoic acid synthesis inhibitors, primary screen (AID 463173)", "details": "S. aureus RN4220 wild type/DeltatarO growth, OD600, 18 h, stronger effect = lower value, screened at 18.75 µg/mL (by protocol)"}
{"smiles": "CCOc1ccc(S(=O)(=O)N(CC(=O)Nc2cccnc2)c2ccccc2)cc1", "survival": "114% (inactive)"}
{"smiles": "COc1ccc(C(=O)N/C(=C\\c2cn(S(=O)(=O)N(C)C)c3ccccc23)C(=O)NCCCn2ccnc2)cc1", "survival": "85% (inactive)"}
{"smiles": "COc1cccc2sc(N(Cc3cccnc3)C(=O)C3CCCCC3)nc12", "survival": "86% (inactive)"}
{"smiles": "CCOc1ccccc1NC(=O)c1sc(-n2nc(C)c(CCC(C)C)c2C)nc1C", "survival": "69% (inactive)"}
{"smiles": "COc1ccc(CCNC(=O)c2c(O)nc3c(C)cccn3c2=O)cc1OC", "survival": "91% (inactive)"}
{"smiles": "O=C(CCN1C(=O)CSC1=O)Nc1ccccc1", "survival": "114% (inactive)"}
{"smiles": "Cc1nn(C(=O)c2ccccc2)c(C)c1S(=O)(=O)N1CCCCCC1", "survival": "89% (inactive)"}
{"smiles": "Cc1cc(NC(=O)CCc2nc3cccnc3n2-c2ccccc2)ccc1Br", "survival": "31% (active)"}
{"smiles": "CCc1cccc(NC(c2nnc(-c3ccccc3)o2)c2ccc(F)cc2Cl)c1", "note": "(stereo not drawn)", "survival": "83% (inactive)"}
{"smiles": "CCOc1ccccc1N(CC)C(=O)c1cc2ccc3cccnc3c2[nH]1", "survival": "102% (inactive)"}
{"smiles": "Cc1ccc(CNc2nccn(-c3cc(C)cc(C)c3)c2=O)cc1", "survival": "95% (inactive)"}
{"smiles": "Nc1c(-c2nc(-c3ccc(Cl)cc3)no2)nnn1-c1ccc(C(F)(F)F)c(Cl)c1", "survival": "75% (inactive)"}
{"smiles": "Cc1ccc(C)c(OCCn2c(C3CC(=O)N(Cc4ccc(F)cc4)C3)nc3ccccc32)c1", "note": "(stereo not drawn)", "survival": "0% (active)"}
{"smiles": "CN(C)c1ccc(CNC(=O)CCCN2C(=O)c3cccnc3Oc3ccc(Cl)cc32)cc1", "survival": "81% (inactive)"}
{"smiles": "COc1ccc(-c2noc(C3CC(=O)N(c4ccc5c(c4)OCCO5)C3)n2)c(OC)c1", "note": "(stereo not drawn)", "survival": "98% (inactive)"}
{"smiles": "COc1ccccc1CNC(=O)CN1C(=O)COc2ccc(S(=O)(=O)N3CCC(C)CC3)cc21", "survival": "76% (inactive)"}
{"smiles": "C#CCN1CCOCC1", "survival": "99% (inactive)"}
{"smiles": "CCCCC(=O)Nc1cc2nn(-c3ccc(OCC)cc3)nc2cc1C", "survival": "70% (inactive)"}
{"smiles": "CCOC(=O)c1ccccc1NC(=O)COc1ccccc1-c1nnc(-c2ccccc2)o1", "survival": "49% (inactive)"}
{"smiles": "Cn1c(=O)sc2cc(NS(=O)(=O)c3ccc(C(C)(C)C)cc3)ccc21", "survival": "92% (inactive)"}
{"smiles": "CCOc1ccc(-n2c(SCC(=O)N3CCCCC3)nc3c([nH]c4ccccc43)c2=O)cc1", "survival": "107% (inactive)"}
{"smiles": "CCc1ccccc1NC(=O)C1CCCN(S(=O)(=O)c2ccc3[nH]c(=O)ccc3c2)C1", "note": "(stereo not drawn)", "survival": "88% (inactive)"}
{"smiles": "CC1CCC2C(C1)Nc1c(C(=O)O)cccc1C2(C)C", "note": "(stereo not drawn)", "survival": "40% (active)"}
{"smiles": "CC(C)(C)c1ccc(C(=O)NCC(c2ccco2)S(=O)(=O)c2ccccc2)cc1", "note": "(stereo not drawn)", "survival": "101% (inactive)"}
{"smiles": "COc1cc(C2c3c(oc4ccc(F)cc4c3=O)C(=O)N2c2nc(C)c(C)s2)cc(OC)c1OC", "note": "(stereo not drawn)", "survival": "157% (inactive)"}
{"smiles": "COc1ccc(/C=C/C(=O)Nc2nc3n(n2)C(c2ccccc2)C=C(c2ccccc2)N3)cc1", "note": "(stereo not drawn)", "survival": "70% (inactive)"}
{"smiles": "CCN1CCN(c2oc(-c3ccc(COc4ccc(C)cc4)o3)nc2C#N)CC1", "survival": "38% (active)"}
{"smiles": "COC(=O)c1ccc(NC(=O)CN(Cc2ccccc2)S(=O)(=O)c2ccc(Cl)cc2)cc1", "survival": "40% (active)"}
{"smiles": "COc1ccc(CNC(=O)c2cnc(N(C)C)nc2)cc1", "survival": "73% (inactive)"}
{"smiles": "COc1cc(Cl)c(C)cc1NC(=O)c1sc2nc3n(c(=O)c2c1C)CCCCC3", "survival": "52% (inactive)"}
{"smiles": "CCn1c(SCC(=O)c2ccccc2)nnc1-c1cccc(Cl)c1", "survival": "39% (active)"}
{"smiles": "CC(C)CCNC(=O)CN1C(=O)CSc2ccc(S(=O)(=O)N3CCC(C)CC3)cc21", "survival": "72% (inactive)"}
{"smiles": "Cc1cccc(C2CC(=O)Nc3cc4c(cc32)OCO4)c1", "note": "(stereo not drawn)", "survival": "77% (inactive)"}
{"smiles": "COc1ccc(NC(=O)CCS(=O)(=O)c2cccc3nonc23)cc1Cl", "survival": "68% (inactive)"}
{"smiles": "COc1ccc(CCNC(=O)c2nc(SCc3ccc(F)cc3)ncc2Cl)cc1OC", "survival": "46% (active)"}
{"smiles": "CCOC(=O)c1ccc(NC(=O)CCCc2nc(-c3cc(OC)c(OC)c(OC)c3)no2)cc1", "survival": "44% (active)"}
{"smiles": "COc1ccc(-c2cccc(NS(=O)(=O)c3cc(C)c(Cl)cc3C)c2)nn1", "survival": "102% (inactive)"}
{"smiles": "COC(=O)c1cc2oc3ccccc3c2n1Cc1c(F)cccc1Cl", "survival": "118% (inactive)"}
{"smiles": "Cc1cc(N2CCCCC2)nc2ccc(NC(=O)/C=C/c3ccc(OC(C)C)cc3)cc12", "survival": "50% (inactive)"}
{"smiles": "COc1ccccc1CNC(=O)CSc1nc(-c2ccc(OC)c(OC)c2)cc(C(F)(F)F)n1", "survival": "55% (inactive)"}
{"smiles": "CN(C)c1ccc(CNC(=O)c2ccccc2NC(=O)c2nsc3ccccc23)cc1", "survival": "73% (inactive)"}
{"smiles": "Nc1nc(Nc2ccccc2F)sc1C(=O)c1ccc(Cl)cc1", "survival": "2% (active)"}
{"smiles": "Cc1ccc(-n2c(=O)c3c(C)c(C)sc3n(Cc3ccc(F)cc3Cl)c2=O)cc1C", "survival": "38% (active)"}
{"smiles": "CCOC(=O)c1ccc(Nc2c(-c3ccc(O)c(OC)c3)nc3nc[nH]n23)cc1", "survival": "93% (inactive)"}
{"smiles": "COc1ccc(-c2cc(C(=O)Oc3cccc(C)c3C)c3ccccc3n2)cc1", "survival": "31% (active)"}
{"smiles": "Cc1cc(-n2c(C)nc3ccccc3c2=O)ccc1NC(=O)c1ccc(C)c([N+](=O)[O-])c1", "survival": "37% (active)"}
{"smiles": "Cc1ccccc1OCC(=O)NCC(c1ccc(Cl)cc1)N1CCCCC1", "note": "(stereo not drawn)", "survival": "66% (inactive)"}
{"smiles": "COC(=O)c1ccccc1NC(=O)CSc1nc2ccsc2c(=O)n1CCC(C)C", "survival": "88% (inactive)"}
{"smiles": "CSc1cccc(NC(=O)C(c2ccccc2)N2Cc3ccccc3C2=O)c1", "note": "(stereo not drawn)", "survival": "88% (inactive)"}
{"smiles": "CCC(=O)N1c2nc(C(C)C)nn2C2(CCCCC2)[C@@H]2CCCC[C@@H]21", "survival": "81% (inactive)"}
{"smiles": "Cc1c2cnn(-c3ccccc3)c(=O)c2c(C)n1CCCC(=O)Nc1ccc(F)cc1F", "survival": "72% (inactive)"}
{"smiles": "COc1ccc(CNC(=O)CCS(=O)(=O)c2ccc3c(c2)oc(=O)n3C)cc1", "survival": "75% (inactive)"}
{"smiles": "CCN(CC)c1ccc(C2C(C(=O)Nc3ccccc3C)=C(C)Nc3ncnn32)cc1", "note": "(stereo not drawn)", "survival": "99% (inactive)"}
{"smiles": "COc1cccc(-c2nc(SCC(=O)Nc3ccc4c(c3)OCCO4)c(-c3ccccc3)[nH]2)c1", "survival": "54% (inactive)"}
{"smiles": "COc1ccc(-c2nc3scc(CCNS(=O)(=O)c4ccccc4F)n3n2)cc1", "survival": "90% (inactive)"}
{"smiles": "O=C(NC1CCN(C(=O)Nc2cccc(F)c2)CC1)c1ccco1", "survival": "88% (inactive)"}
{"smiles": "Cc1c(CCNC(=O)c2c(F)cccc2F)sc2nc(-c3ccc(F)cc3)nn12", "survival": "117% (inactive)"}
{"smiles": "CCOC(=O)/C(C#N)=C/c1ccc(-c2ccc(C)cc2)o1", "survival": "98% (inactive)"}
